Experiment [1] is described as follows: Nuclear factor erythroid 2-related factor 2/antioxidant responsive element (Nrf2/ARE) small molecule agonists: qHTS cell viability counter screen in human keratinocytes (AID 1919968; active means well fitted curve in the direction sought with a large enough effect in the repeat runs; an effect the other way counts as inactive or inconclusive; further: nearly all actives have a fitted effect of over 55% in size; further: potency means the concentration at half of the fitted maximal effect). Summed up:
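Stably transfected HaCaT (KeratinoSens), 1,500/well. Test agents in DMSO were applied for 23 h, 37 C/5% CO2. CellTiter-Fluor was incubated 1 h before the fluorescence read.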
For orientation: Quantitative high-throughput screening tests each substance at several concentrations.

In experiment [2] the target is Gonadotropin-releasing hormone receptor (Homo sapiens) (UniProt P30968). Put plainly: Human gonadotropin-releasing hormone receptor (GnRHR) small molecule agonists, calcium flux assay in GnRHR-HEK293 cells (AID 1920063). Further: nearly all actives have a fitted effect of over 35% in size. Summed up: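 Stable human GnRHR HEK293 line. 18 h plating, then calcium dye for 1 h at 37 C. Agonist-mode compound addition from DMSO stocks; fluorescence monitored 3 min.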
Chain of Gonadotropin-releasing hormone receptor (Homo sapiens) (P30968 whole entry, looked up): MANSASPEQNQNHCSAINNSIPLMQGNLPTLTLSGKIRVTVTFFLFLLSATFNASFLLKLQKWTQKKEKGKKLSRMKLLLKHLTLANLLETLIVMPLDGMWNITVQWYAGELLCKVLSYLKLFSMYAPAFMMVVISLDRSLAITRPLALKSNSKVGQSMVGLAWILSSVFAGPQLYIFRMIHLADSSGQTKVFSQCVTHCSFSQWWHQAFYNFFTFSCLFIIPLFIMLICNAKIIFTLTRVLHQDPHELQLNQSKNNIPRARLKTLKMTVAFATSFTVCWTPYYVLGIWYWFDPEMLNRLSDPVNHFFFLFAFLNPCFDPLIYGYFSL
Background: Calcium assays in cells follow changes in intracellular calcium, usually with a dye or a luminescent sensor.

Experiment [3] has as its target KiSS-1 receptor (Homo sapiens) (UniProt Q969F8). Put plainly: Human kisspeptin (KISS1R) small molecule agonists, calcium flux assay in KISS1R-HEK293 cells (AID 1920064; active means well fitted curve in the direction sought with a large enough effect in the repeat runs; an effect the other way counts as inactive or inconclusive). Summed up:
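After overnight (18 h) culture at 37 C/5% CO2, human KISS1R-HEK293 cells received calcium dye for 1 h, then test compound; emission at 540 nm (excitation 480 nm) was tracked for 3 min.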

Experiment [4] is described as follows: G protein-coupled receptor (GPCR) small molecule agonists, calcium flux assay: HEK293 wild type cell line counter screen (AID 1920065). The method, boiled down: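 Following 18 h incubation at 37 C/5% CO2, plates got calcium dye for 1 h; compounds, ATP or DMSO were then pinned in and fluorescence followed kinetically (480/540 nm).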
Experiment [5] can be described thus: p53 small molecule agonists, cell-based qHTS assay with human liver microsomes (AID 1963577). Summed up:
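p53RE-bla reporter cells were pre-incubated 5 h at 37 C, then treated with compounds plus human liver microsomes (0.5 mg/mL final) and NADPH (0.5 mg/mL final) for 16 h at 37 C. Beta-lactamase activity was read by LiveBLAzer fluorescence after 2 h at room temperature.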

Experiment [6] in a line: p53 small molecule agonists, cell-based qHTS assay with rat liver microsomes (AID 1963578). Summed up:
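p53RE-bla cells were exposed to compounds together with rat liver microsomes (0.5 mg/mL final) and NADPH (0.5 mg/mL final) for 16 h at 37 C, then read by LiveBLAzer beta-lactamase fluorescence after 2 h at room temperature.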

Experiment [7] in a line: p53 small molecule agonists, cell-based qHTS assay with human liver microsomes: qHTS cell viability counter screen (AID 1963579). Further: nearly all actives have a fitted effect of over 45% in size. Further: potency means the concentration at half of the fitted maximal effect. The method, boiled down: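 p53RE-bla cells (4,000/well) were pre-incubated 5 h at 37 C, then given compounds in DMSO plus human liver microsomes (0.5 mg/mL final) and NADPH (0.5 mg/mL final) for 16 h at 37 C. Viability was read by CellTiter-Glo luminescence.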

Experiment [8] is described as follows: p53 small molecule agonists, cell-based qHTS assay with rat liver microsomes: qHTS cell viability counter screen (AID 1963580). Further: nearly all actives have a fitted effect of over 45% in size. Further: potency means the concentration at half of the fitted maximal effect. Summed up: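 After the beta-lactamase ratio was read, CellTiter-Glo was added to the same wells and luminescence measured at 30 min; cells had been treated 16 h at 37 C with compounds, rat liver microsomes and NADPH (0.5 mg/mL final each).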

A short description of experiment [9]: p53 small molecule agonists, cell-based qHTS assay: qHTS cell viability counter screen (AID 1963581). Further: nearly all actives have a fitted effect of over 45% in size. Further: potency means the concentration at half of the fitted maximal effect. Summed up:
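qHTS counter screen: 16 h compound exposure at 37 C of p53RE-bla HCT-116 cells (4,000 per well, seeded 5 h prior), cell viability by ATP luminescence.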

In experiment [10] the target is 5-hydroxytryptamine receptor 2A (Homo sapiens) (UniProt P28223). The experiment can be described thus: 5-hydroxytryptamine receptor 2A (HTR2A) small molecule antagonists, cell-based qHTS assay (AID 1963586). Further: nearly all actives have a fitted effect of over 45% in size. The method, boiled down:
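CHO cells stably expressing human HTR2A were plated for 18 h at 37 C, then loaded with calcium dye for 1 h. Compounds were preincubated 5 min at room temperature before DOI (4 nM solution) was added. Kinetic fluorescence was read for 3 min.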

Experiment [11] shares this target. The experiment can be described thus: 5-hydroxytryptamine receptor 2A (HTR2A) small molecule agonists, cell-based qHTS assay (AID 1963587). Further: nearly all actives have a fitted effect of over 30% in size. Summed up:
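CHO cells stably expressing human HTR2A, plated 18 h, loaded with calcium dye 1 h at 37 C. Agonist mode: compounds added and intracellular calcium fluorescence recorded kinetically for 2 min at 1 sec intervals.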

Experiment [12] has as its target Muscarinic acetylcholine receptor M1 (Homo sapiens) (UniProt P11229). The experiment can be described thus: Cholinergic receptor muscarinic 1 (CHRM1) small molecule antagonists, cell-based qHTS assay (AID 1963588). Further: nearly all actives have a fitted effect of over 40% in size. Further: potency means the concentration at half of the fitted maximal effect. The method, boiled down: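 Compounds were tested at 15 concentrations in three independent runs. Dye-loaded CHRM1-CHO cells were exposed 5 min at room temperature before stimulation by acetylcholine added at 50nM. Intracellular calcium was read kinetically on FDSS for 3 min.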

The target of experiment [13] is Beta-2 adrenergic receptor (Homo sapiens) (UniProt P07550). The experiment can be described thus: Adrenergic beta2 receptor (ADRB2) small molecule antagonists, cell-based qHTS assay (AID 1963592). Further: series mostly up to about 92 µM; nearly all actives have a fitted effect of over 50% in size. The method, boiled down: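 Assay format: CHO-ADRB2 cells, 18-20hr seeding at 37C/5% CO2, then compound plus 1nM isoproterenol agonist mix for 0.5hr RT. Homogeneous time-resolved fluorescence cAMP detection after 1hr, expressed as 665/615 nm ratio.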
Chain of Beta-2 adrenergic receptor (Homo sapiens) (P07550 whole entry, looked up): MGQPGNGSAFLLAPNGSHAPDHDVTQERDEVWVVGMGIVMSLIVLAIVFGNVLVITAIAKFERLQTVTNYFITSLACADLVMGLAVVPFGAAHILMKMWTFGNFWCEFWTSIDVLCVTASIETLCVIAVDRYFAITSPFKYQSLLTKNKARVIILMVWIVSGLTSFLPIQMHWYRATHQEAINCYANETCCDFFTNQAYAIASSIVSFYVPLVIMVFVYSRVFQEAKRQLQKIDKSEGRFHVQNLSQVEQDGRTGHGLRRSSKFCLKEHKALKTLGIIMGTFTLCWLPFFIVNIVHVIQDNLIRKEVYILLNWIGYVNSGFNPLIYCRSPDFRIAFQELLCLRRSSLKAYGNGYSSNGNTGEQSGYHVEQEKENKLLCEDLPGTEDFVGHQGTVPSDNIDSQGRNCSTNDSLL

For experiment [14] the target is unchanged. Put plainly: Adrenergic beta2 receptor (ADRB2) small molecule agonists, cell-based qHTS assay (AID 1963593).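 Further: CHO cells stably overexpressing human ADRB2.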 The method, boiled down: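 CHO cells stably over-expressing ADRB2 were plated overnight at 37C, then dosed with compounds plus a stimulation mix containing 100uM IBMX and 25uM Ro-20-1724 for 0.5hr at room temperature. cAMP was measured by HTRF competition, 1hr.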

Experiment [15] addresses D(2) dopamine receptor (Homo sapiens) (UniProt P14416). Put plainly: Dopamine D2 receptor (DRD2) small molecule agonists, cell-based qHTS assay (AID 1963594). Further: nearly all actives have a fitted effect of over 35% in size. Summed up:
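HEK293 cells stably expressing human DRD2, pre-treated with PDE inhibitor Ro20-1724 (0.1 mM final) and compound 10 min at room temperature, then stimulated with NKH477 (200nM […]) for 30 min. cAMP read by HTRF (665/620 nm).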

Experiment [16] shares this target. The experiment can be described thus: Dopamine D2 receptor (DRD2) small molecule antagonists, cell-based qHTS assay (AID 1963595; active means well fitted inhibition curve with a large enough effect in the signal ratio in the repeat runs, with a control signal flat; the % refers to the signal ratio). The method, boiled down: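 Readout: HTRF cAMP, cAMP-d2 competing with cellular cAMP for anti-cAMP cryptate, read after 1 h. Cells: DRD2-HEK293. Conditions: 0.1 mM Ro20-1724, 12 nM quinpirole, 200 nM NKH477, 30 min RT.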
The nature of experiment [17]: p53 small molecule agonists, cell-based qHTS assay (AID 1963582; active means well fitted activation curve with a large enough effect in the signal ratio in the repeat runs, not every such curve was filed as active; the % refers to the signal ratio). The method, boiled down:
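Measured: fluorescence from cleaved LiveBLAzer substrate. System: p53RE-bla cells, 16 h compound treatment at 37 C, 2 h substrate step at room temperature.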

Experiment [18] in a line: cAMP Responsive Elements (CRE) small molecule agonists, cell-based qHTS assay (AID 1963590). Summed up:
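Test agents in DMSO were incubated 3 h at 37 C/5% CO2 with CRE-bla HEK 293T cells seeded 18 h earlier; LiveBLAzer B/G FRET substrate was added and read after 2 h at room temperature.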

The nature of experiment [19]: cAMP Responsive Elements (CRE) small molecule antagonists, cell-based qHTS assay (AID 1963591; active means well fitted inhibition curve with a large enough effect in the signal ratio in the repeat runs, not every such curve was filed as active; the % refers to the signal ratio). Summed up:
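Reporter line CRE-bla HEK 293T in dialyzed-FBS DMEM; cells preincubated 18 h, treated 3 h with compound plus NKH477 (0.25 uM final); LiveBLAzer FRET, 2 h RT.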

Experiment [20] has as its target Muscarinic acetylcholine receptor M1 (Homo sapiens) (UniProt P11229). Put plainly: Cholinergic receptor muscarinic 1 (CHRM1) small molecule agonists, cell-based qHTS assay (AID 1963589). Further: nearly all actives have a fitted effect of over 35% in size. The method, boiled down: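 Kinetic fluorescence (1 s intervals) of calcium-sensitive dye in human M1 CHO cells after compound addition; cells pre-incubated 18 h at 37 C/5% CO2 and dye-loaded 1 h.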

SMILES strings stand for the structures. Values without a mark were called inactive. Inconclusive results are not listed. Activity calls are given as the source filed them. Unless noted, the call rests on the fitted dose curve.
On the % scale 0 is the no-effect control and ±100 the full control effect.

Chain of D(2) dopamine receptor (Homo sapiens) (P14416 whole entry, looked up): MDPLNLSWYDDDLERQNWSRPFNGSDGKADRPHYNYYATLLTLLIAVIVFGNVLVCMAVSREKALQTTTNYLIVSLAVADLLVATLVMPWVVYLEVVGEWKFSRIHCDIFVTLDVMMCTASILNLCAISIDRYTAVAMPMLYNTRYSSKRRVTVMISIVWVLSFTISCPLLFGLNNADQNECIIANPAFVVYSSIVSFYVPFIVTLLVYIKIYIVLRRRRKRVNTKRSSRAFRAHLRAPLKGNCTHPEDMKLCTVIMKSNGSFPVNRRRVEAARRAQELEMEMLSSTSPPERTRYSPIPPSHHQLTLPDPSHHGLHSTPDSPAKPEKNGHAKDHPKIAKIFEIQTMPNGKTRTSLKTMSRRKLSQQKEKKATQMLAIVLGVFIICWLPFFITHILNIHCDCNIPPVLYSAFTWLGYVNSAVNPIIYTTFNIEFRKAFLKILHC
Chain of Muscarinic acetylcholine receptor M1 (Homo sapiens) (P11229 whole entry, looked up): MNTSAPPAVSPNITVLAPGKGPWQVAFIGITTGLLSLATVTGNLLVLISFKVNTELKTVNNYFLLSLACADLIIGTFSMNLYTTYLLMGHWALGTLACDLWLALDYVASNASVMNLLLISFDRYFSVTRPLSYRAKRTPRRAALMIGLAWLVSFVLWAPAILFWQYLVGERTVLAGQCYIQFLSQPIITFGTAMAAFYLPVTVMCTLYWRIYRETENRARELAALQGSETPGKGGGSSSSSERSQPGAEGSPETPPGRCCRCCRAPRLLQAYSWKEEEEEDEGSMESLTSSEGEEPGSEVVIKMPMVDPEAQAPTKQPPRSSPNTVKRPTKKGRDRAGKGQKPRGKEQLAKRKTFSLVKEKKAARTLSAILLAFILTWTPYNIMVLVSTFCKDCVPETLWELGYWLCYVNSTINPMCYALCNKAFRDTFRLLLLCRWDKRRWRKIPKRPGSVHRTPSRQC
Chain of 5-hydroxytryptamine receptor 2A (Homo sapiens) (P28223 whole entry, looked up): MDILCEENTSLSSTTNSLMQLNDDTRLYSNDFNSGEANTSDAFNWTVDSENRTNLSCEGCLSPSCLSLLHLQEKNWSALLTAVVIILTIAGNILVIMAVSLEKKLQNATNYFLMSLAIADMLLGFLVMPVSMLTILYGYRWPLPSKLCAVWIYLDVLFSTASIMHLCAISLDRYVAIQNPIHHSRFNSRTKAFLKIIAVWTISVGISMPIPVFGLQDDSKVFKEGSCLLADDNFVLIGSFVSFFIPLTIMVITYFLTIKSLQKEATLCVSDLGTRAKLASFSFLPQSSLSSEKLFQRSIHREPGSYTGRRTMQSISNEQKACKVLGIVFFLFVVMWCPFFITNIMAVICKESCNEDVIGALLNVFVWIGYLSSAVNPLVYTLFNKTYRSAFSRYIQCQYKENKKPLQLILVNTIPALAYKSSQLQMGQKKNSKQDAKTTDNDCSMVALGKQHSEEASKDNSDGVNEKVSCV
Chain of KiSS-1 receptor (Homo sapiens) (Q969F8 whole entry, looked up): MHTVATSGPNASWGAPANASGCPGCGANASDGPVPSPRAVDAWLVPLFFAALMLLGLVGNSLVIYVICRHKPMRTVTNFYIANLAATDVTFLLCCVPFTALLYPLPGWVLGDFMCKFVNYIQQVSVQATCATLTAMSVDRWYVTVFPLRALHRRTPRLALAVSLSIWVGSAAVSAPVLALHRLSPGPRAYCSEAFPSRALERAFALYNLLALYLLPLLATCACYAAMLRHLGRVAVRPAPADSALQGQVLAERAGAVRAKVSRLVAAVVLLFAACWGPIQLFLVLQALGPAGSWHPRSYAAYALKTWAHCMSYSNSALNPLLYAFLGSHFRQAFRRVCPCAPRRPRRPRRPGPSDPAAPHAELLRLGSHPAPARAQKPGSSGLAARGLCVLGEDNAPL

For `CC(C(=O)O)c1ccc2c(c1)[nH]c1ccc(Cl)cc12` (configuration not stated), the Potency result in [1], in experiment [2], in [3], in experiment [4], in [5] and in experiment [6] was “inactive” in each case. The Potency entry in experiment [7], in experiment [8], in experiment [9], in experiment [10], in experiment [11] and in [12] was “inactive” throughout. Further, the Potency result in experiment [13], in experiment [14], in experiment [15] and in experiment [16] was “inactive” throughout.

Regarding `NC(Cc1ccc(F)cc1)C(=O)O` (configuration not stated), the activity change, negative = cytotoxicity in experiment [1] was 2.68% [at 8.39 µM]; in [7], 3.36% [at 5.99 µM]; in experiment [8], 9.8% [at 5.99 µM]; in experiment [9], -3.36% [at 5.99 µM]. In addition, the activity change in experiment [2] was -0.388% [at 5.22 µM, stronger effect = higher value]. Also, the activation in [3] was 2.03% [at 6.97 µM]; in experiment [4] it was -0.478% [at 5.23 µM]; in experiment [5] it was 4.13% [at 5.99 µM]; in [6], 1.09% [at 5.99 µM]; in [17], 1.84% [at 5.99 µM]; in experiment [18], -1.9% [at 8.39 µM]. Moreover, the activation in experiment [14] is -31.2% [at 8.39 µM]; in experiment [15], 1.24% [at 8.39 µM]. For the same molecule, the activity change, negative = inhibition in [19] is -1.08% [at 8.39 µM]; in experiment [13] it was -3.88% [at 8.39 µM]; in experiment [16], 11.6% [at 8.38 µM].

Regarding `Clc1cc(Cl)c2c(c1)N=C1CCCCCN1C2`, the Potency entry in [1], in experiment [2], in [3], in experiment [4], in [5] and in experiment [6] was “inactive” each time. The Potency entry in experiment [7], in experiment [8], in [17], in experiment [10], in experiment [11] and in [20] was “inactive” throughout. Moreover, the Potency result in experiment [13] and in experiment [14] was “inactive” each time.

Turning to `c1ccc2sc(SSc3nc4ccccc4s3)nc2c1`, the activity change, negative = cytotoxicity in experiment [1] was 22.3% [at 19 µM]; in experiment [7], -2.64% [at 13.5 µM]; in experiment [8], 0.0229% [at 13.5 µM]; in [9] it was -1.21% [at 13.5 µM]. Also, the activity change in [2] is -1.6% [at 11.8 µM, stronger effect = higher value]. Moreover, the activation is 4.25% [at 15.8 µM] in experiment [3]; 0.255% [at 11.8 µM] in [4]; 13.9% [at 13.5 µM] in experiment [5]; -0.548% [at 13.6 µM] in experiment [6]; 0.366% [at 13.5 µM] in [17]; -0.0759% [at 19 µM] in experiment [18]. The activation is 0.998% [at 19 µM] in experiment [14] and 10.5% [at 19 µM] in experiment [15]. In addition, the figures for the activity change, negative = inhibition in experiment [19], in [13] and in [16] were 0.327% [at 18.9 µM], 1.66% [at 19 µM] and 5.58% [at 18.9 µM], respectively.

As for `COc1ccc2cc(CCC(C)=O)ccc2c1`, the Potency result in experiment [1], in experiment [2], in [3], in experiment [4], in experiment [5] and in experiment [6] was “inactive” throughout. For the same molecule, the Potency entry in experiment [7], in experiment [8], in experiment [9], in experiment [17], in [18] and in [19] was “inactive” each time. Moreover, the Potency result in experiment [13], in experiment [14], in experiment [15] and in experiment [16] was “inactive” in each case.

In the case of `CCC(C)Nc1ccc(NC(C)CC)cc1` (configuration not stated), the Potency in experiment [1] is 3.93 µM (active); in experiment [7], 2.08 µM (active); in [8], 4.66 µM (active); in experiment [9], 10.4 µM (active); in [12], 9.6 µM (active). Moreover, the Potency result in experiment [2], in experiment [3], in experiment [4], in [5], in [6] and in [10] was “inactive” in each case. Further, the Potency result in experiment [20] was “inactive”.

In the case of `CC(C)CCOC(=O)c1ccc(N(C)C)cc1`, the Potency result in experiment [1], in [2], in experiment [3], in [4], in experiment [5] and in [6] was “inactive” in each case. The Potency entry in experiment [7], in experiment [8], in experiment [17], in experiment [11], in experiment [12] and in experiment [20] was “inactive” each time. Besides, the Potency entry in experiment [18], in experiment [19], in [13], in [15] and in [16] was “inactive” throughout.

These data come from PubChem BioAssay (Tox21).
